# Rows were chosen to be rich in hits. Some 10% of all compounds tested hit in one or more screens of this group.
# Six1-Eya2 inh: qHTS Assay for Inhibitors of the Six1/Eya2 Interaction; Homeobox protein SIX1 (Homo sapiens) + Protein phosphatase EYA2 (Homo sapiens), …; AlphaScreen GST-Six1/His-Eya2 binding, biochemical; stronger effect = lower value; activity change, % (concentration not given with the values); actives 0.56% (n = 360,000); AID 651725, 2012; in the data active = activity change below about -65%; inconclusive = mostly about -30% to -63%; note: % is set by controls: 0 for no effect and ±100 for the full control effect
#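 Compounds are tested against tagged Six1 and Eya2 proteins bridged by glutathione donor and nickel acceptor beads; after a one-hour incubation at 37 °C without light, AlphaScreen emission is recorded.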
# BAZ2B inh: qHTS Assay for Inhibitors of BAZ2B. Potency, µM (series often up to 114 µM), for inactives: at the top dose activity change, negative = inhibition, actives largely listed as inhibitors. actives 4.4% (n = 360,000). AID 504333, 2011. Bromodomain adjacent to zinc finger domain protein 2B (Homo sapiens), Q9UIF8. AlphaScreen BAZ2B-H3K14Ac peptide displacement; note: potency is the fitted concentration of half-maximal effect; % is set by controls: 0 for no effect and ±100 for the full control effect; nearly all actives have a fitted effect of over 60% in size
#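 AlphaScreen displacement of biotin-H3(5-23)K14Ac peptide (50 nM final) from BAZ2B (50 nM final) in PBS pH 7.4, 0.01% Tween-20; complex preformed 30 min RT, then compounds (top 110 uM) 30 min RT, beads 20 min dark.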
# JMJD2A Tudor inh: qHTS Assay for Inhibitors of JMJD2A-Tudor Domain; Lysine-specific demethylase 4A (Homo sapiens), O75164; AlphaScreen JMJD2A-Tudor / H3K4me3 peptide binding; Potency, µM (highest dose often 114 µM), without a hit: top-dose activity change, negative = inhibition, actives largely listed as inhibitors; actives 4.4% (n = 390,000); AID 504339, 2011; note: potency is the fitted concentration of half-maximal effect; % is set by controls: 0 for no effect and ±100 for the full control effect; nearly all actives have a fitted effect of over 50% in size
# CtBP-E1A inh: qHTS Assay for Inhibitors of the CtBP/E1A Interaction. actives 0.49% (n = 340,000). activity change, % (concentration not given with the values). CtBP / adenovirus E1A interaction (AlphaScreen). AlphaScreen GST-E1A/His-CtBP binding, 1536-well; stronger effect = lower value; in the data active = activity change below about -65%; inconclusive = mostly about -30% to -63%; note: % is set by controls: 0 for no effect and ±100 for the full control effect
#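 AlphaScreen with 125 nM GST-E1A and 125 nM His-CtBP (5X stocks) in Tris pH 8.0, 300 mM NaCl, BSA, Tween 20, TCEP. Compounds preincubated 2 h at 37 deg C, then glutathione donor/nickel acceptor beads added for 1 h at 37 deg C in dark.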
# HP1b binding inh: HTS for Inhibitors of HP1-beta Chromodomain Interactions with Methylated Histone Tails | Chromobox protein homolog 1 (Homo sapiens), P83916 | AlphaScreen HP1-beta / biotin-H3K9me3 peptide binding | actives 0.56% (n = 390,000) | Potency, µM (doses to about 114 µM), without a hit: at the top dose activity change, negative = inhibition, usual class: inhibitors | AID 540317, 2011; note: potency is the fitted concentration of half-maximal effect; nearly all actives have a fitted effect of over 70% in size
# Target sequence (P83916 whole entry, looked up): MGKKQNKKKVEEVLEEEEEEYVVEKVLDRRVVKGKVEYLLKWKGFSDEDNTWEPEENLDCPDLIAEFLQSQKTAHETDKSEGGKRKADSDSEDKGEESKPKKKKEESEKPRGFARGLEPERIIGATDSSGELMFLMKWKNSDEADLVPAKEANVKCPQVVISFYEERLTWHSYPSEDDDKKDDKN
#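 HP1-beta protein (50 nM final) preincubated 30 min at room temperature with biotinylated H3(1-18)K9me3 peptide (50 nM) in PBS pH 7.4, 0.01% Tween-20, then compound added for 30 min. AlphaScreen streptavidin donor/nickel chelate acceptor beads (10 ug/mL final), 30 min dark, luminescence read.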
# G9a block: qHTS Assay for Inhibitors of Histone Lysine Methyltransferase G9a. G9a H3K9 monomethylation, AlphaScreen, 2 h. Potency, µM (series often up to 102 µM), for the others: top-dose activity, negative = inhibition, hits mostly inhibitors. actives 8.8% (n = 350,000). AID 504332, 2011; note: potency is the fitted concentration of half-maximal effect; % is set by controls: 0 for no effect and ±100 for the full control effect; nearly all actives have a fitted effect of over 75% in size
# Target sequence (Q96KQ7 913-1193 limits assumed): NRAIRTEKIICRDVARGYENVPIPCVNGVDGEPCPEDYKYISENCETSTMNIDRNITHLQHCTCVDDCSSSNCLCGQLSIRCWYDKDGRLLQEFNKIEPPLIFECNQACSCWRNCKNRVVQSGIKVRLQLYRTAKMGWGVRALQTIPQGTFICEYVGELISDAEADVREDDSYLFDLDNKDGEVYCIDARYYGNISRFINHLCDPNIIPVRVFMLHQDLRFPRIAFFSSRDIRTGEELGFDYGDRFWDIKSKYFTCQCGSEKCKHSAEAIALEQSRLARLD
#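 AlphaScreen read-out: biotin-H3K9 peptide (500 nM) methylation by 20 nM enzyme with 20 uM SAM, 2 h at room temperature after 15 min compound preincubation; anti-monomethyl H3K9 antibody plus donor/acceptor beads, 10 min dark.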
# The depositor's hits bear a star; u = inconclusive; x = no result shown; ! = not active in a repeat; [ ] = dose if it differs, or a comment. Unless noted, calls come from the whole dose curve; as a rule, active = well fitted inhibition curve with a large enough effect; inconclusive = small, poorly fitted or top-dose-only effect; inactive = no such curve, though single readings can be large or run the other way.
SMILES,Six1-Eya2 inh,BAZ2B inh,JMJD2A Tudor inh,CtBP-E1A inh,HP1b binding inh,G9a block
Cc1nnc(NC(=O)C2CCN(S(=O)(=O)c3cc([N+](=O)[O-])ccc3Cl)CC2)o1,-69*,16µM*,10µM*,-82*,27%,u
Cc1cccc(NC2=NCC(=O)N2Cc2cccs2)c1,-2,u,-1%,-9,14%,71µM*
COC(=O)[C@@H]1CCCN1C(=O)CCc1nnc(C2CCCCC2)o1,-8,10%,-17%,7,36%,x
CCCCNC(=S)NCCN1CCN(C(=S)NCCCC)CC1,-2,-37%,-13%,-13,33%,0%
COc1ccc(CN2CCN(c3ncnc4scc(-c5ccc(F)cc5)c34)CC2)cc1,-5,u,u,-1,u,15%[2.33 µM]
COc1ccccc1N1CCN(S(=O)(=O)c2cc3c(cc2C)NC(=O)CO3)CC1,-24,-29%,-31%,-13,18%,79µM*
O=C(OCC(=O)N1CCN(C(=O)c2ccco2)CC1)c1cc(-c2ccc(Cl)c(Cl)c2Cl)nc2ccccc12,-7,-6%,-13%[57.1 µM],5,14%,79µM*
Nc1nnnn1/N=C/c1ccccn1,-16,62%,-26%,-2,7%,u
Cc1ccc(NC(=O)/C=C/c2ccc(Cl)cc2)c(Br)c1,x,9%,5%,x,26%,-3%[59 µM]
COc1ccc(NC(=O)O/N=C/c2ccccc2)cc1,3,-13%,-23%,x,-7%,0%
Cc1ccc(CNc2ccc3nnc(-c4ccccc4)n3n2)cc1,-3,-5%,-30%,-2,30%,-6%
CC1=C(c2ccc(C(C)C)cc2)S(=O)(=O)N=C1N1CCN(C(=O)c2ccco2)CC1,0,-18%,45µM*,-2,-3%,14%
COc1ccc(C(C[N+](=O)[O-])c2c(C)cc3ccccn23)c(OC)c1 (stereo not drawn),-19,-39%,-23%,-13,-17%,40µM*
Cc1nn(CC(=O)N2CCOCC2)c(=O)c2nn(-c3ccccc3)c(C)c12,3,-17%,-1%,2,26%,15%
CCCC(=O)NC(c1ccccc1OC)c1ccc2cccnc2c1O (stereo not drawn),-88*,25µM*,56µM*,-84*,-11%,-4%
O=C(NC1CC1)C1CC(=O)N(c2cccc(Cl)c2)C1 (stereo not drawn),-1,-38%,-3%,2,43%,25µM*
CCc1ccc(OCC(=O)NNC(=S)NC(=O)C2CC2)c(Br)c1,-10,u,u,-16,11%,10µM*
Cc1oc(/N=C/c2ccc(Cl)cc2)c(C#N)c1C,-1,3%,-35%,5,-12%,-20%[59 µM]
CCOC(=O)COc1ccccc1/C=C\[N+](=O)[O-],6,-30%,-15%,3,25%,3.5µM*
O=c1[nH]c(CN2CCCCC2)nc2ccccc12,-2,-8%,u,2,15%,u
Cc1ccc(-c2n[nH]c(=S)n2/N=C/c2ccc(C)s2)cc1,-10,-37%,u,-9,30%,3%[0.501 µM]
